Compound activity: PubChem BioAssay, National Center for Advancing Translational Sciences (NCATS)
This is a sample that favours compounds with a hit; in the whole collection about 10% have one here.
BAZ2B inh: qHTS Assay for Inhibitors of BAZ2B. Bromodomain adjacent to zinc finger domain protein 2B (Homo sapiens), Q9UIF8. AlphaScreen BAZ2B-H3K14Ac peptide displacement. Potency, µM (titrated, usually from 114 µM), usual class: inhibitors. actives 4.4% (n = 360,000). AID 504333, 2011; also: nearly all actives have a fitted effect of over 60% in size
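AlphaScreen luminescence quantifies BAZ2B engagement of H3K14Ac peptide; the protein and biotinylated peptide are both at 50 nM final, buffer PBS pH 7.4 with 0.01% Tween-20, all steps at room temperature.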
HP1b chromo inh: HTS for Inhibitors of HP1-beta Chromodomain Interactions with Methylated Histone Tails; Potency, µM (doses to about 114 µM), usual class: inhibitors; actives 0.56% (n = 390,000); Chromobox protein homolog 1 (Homo sapiens), P83916; AlphaScreen HP1-beta / biotin-H3K9me3 peptide binding; also: nearly all actives have a fitted effect of over 70% in size
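Compound inhibition of the preformed complex between 50 nM HP1-beta and 50 nM biotinylated H3K9me3 peptide was read by AlphaScreen. Buffer was PBS pH 7.4 with 0.01% Tween-20. Incubations ran 30 min at room temperature, with 10 ug/mL donor/acceptor beads.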
GLS inhibitor: qHTS for Inhibitors of Glutaminase (GLS); GLS enzymatic activity, qHTS titration; Potency, µM (series often up to 45.5 µM), usual class: inhibitors; actives 0.21% (n = 410,000)
Target sequence (O94925 whole entry, looked up): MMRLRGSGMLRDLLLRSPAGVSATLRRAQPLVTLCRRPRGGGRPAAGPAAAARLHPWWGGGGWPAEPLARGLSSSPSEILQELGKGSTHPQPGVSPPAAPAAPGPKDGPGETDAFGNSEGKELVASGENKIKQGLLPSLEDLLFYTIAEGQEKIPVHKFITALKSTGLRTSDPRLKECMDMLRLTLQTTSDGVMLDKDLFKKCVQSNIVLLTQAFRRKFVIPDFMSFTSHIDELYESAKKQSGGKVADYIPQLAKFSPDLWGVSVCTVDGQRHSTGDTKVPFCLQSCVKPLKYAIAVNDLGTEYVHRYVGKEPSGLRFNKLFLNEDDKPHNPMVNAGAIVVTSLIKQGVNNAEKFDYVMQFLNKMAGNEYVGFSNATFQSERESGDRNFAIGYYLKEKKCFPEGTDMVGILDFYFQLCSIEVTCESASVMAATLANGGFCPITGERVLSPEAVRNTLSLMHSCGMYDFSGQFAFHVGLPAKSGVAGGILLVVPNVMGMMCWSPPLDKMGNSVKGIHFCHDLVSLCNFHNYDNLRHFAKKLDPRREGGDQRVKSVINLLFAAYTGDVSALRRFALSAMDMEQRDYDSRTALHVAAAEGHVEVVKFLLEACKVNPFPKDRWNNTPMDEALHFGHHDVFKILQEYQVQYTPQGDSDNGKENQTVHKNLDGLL
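hKGA in 45 mM KH2PO4 (pH 8.2), 0.02% Tween-20 with compound, then 1mM L-Glutamine (stock as added) plus glutamate oxidase/HRP/Amplex red coupling mix. Fluorescence read initially and after 30 min at RT; signal change reflects glutamate formation.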
JMJD2A Tudor inh: qHTS Assay for Inhibitors of JMJD2A-Tudor Domain | Lysine-specific demethylase 4A (Homo sapiens), O75164 | AlphaScreen JMJD2A-Tudor / H3K4me3 peptide binding | Potency, µM (highest dose often 114 µM), usual class: inhibitors | actives 4.4% (n = 390,000); also: nearly all actives have a fitted effect of over 50% in size
G9a block: qHTS Assay for Inhibitors of Histone Lysine Methyltransferase G9a; actives 8.8% (n = 350,000); G9a H3K9 monomethylation, AlphaScreen, 2 h; Potency, µM (doses to about 102 µM), most hits filed as inhibitors; Histone-lysine N-methyltransferase EHMT2 (Homo sapiens), Q96KQ7; also: nearly all actives have a fitted effect of over 75% in size
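Using a bead-based AlphaScreen, monomethylated H3K9 product from 2 h room-temperature reactions (G9a 20 nM, peptide 500 nM, SAM 20 uM) was detected with 0.5 ug/mL rabbit anti-H3K9me1 antibody.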
A number is an active result; - = inactive; ? = inconclusive; . = no result given; ! = not active in a repeat; [ ] = another dose, or the depositor's remark. Calls follow the shape of the dose curve; as a rule, active = well fitted curve in the direction sought with a large enough effect; inconclusive = small, poorly fitted or top-dose-only effect, or another doubt; inactive = no such curve, though single readings can be large; an effect the other way counts as inactive or inconclusive.

SMILES | BAZ2B inh | HP1b chromo inh | GLS inhibitor | JMJD2A Tudor inh | G9a block
CC(=O)NC(=S)Nc1ccccc1F | - | - | - | - | .
Oc1ccccc1C=NCCN1CCN(CCN=Cc2ccccc2O)C1c1ccccc1O (stereo unspecified) | . | - | - | 22.4µM | .
CC(=O)c1cccc(N/C=C\c2nnnn2-c2ccc(F)cc2)c1 | - | - | - | - | -
COc1ccc(C(=O)N2CCn3c(C)ccc3C2C)cc1 (stereo unspecified) | - | - | - | - | ?
OCC(CO)c1cnnc2ccccc12 | . | - | - | - | .
CC1CC(C)(C)NC(=S)N1CCC(=O)NCCc1ccc(Cl)cc1 (stereo unspecified) | - | - | - | - | 50µM
Nc1ccc(C(=O)N2CCN(S(=O)(=O)c3ccc(Br)cc3)CC2)cc1[N+](=O)[O-] | - | - | - | ? | 45µM
COc1nccnc1NS(=O)(=O)c1ccc(NC(=O)c2cccc(C)c2)cc1 | 79µM | - | - | - | .
O=C(O)CSC1=NS(=O)(=O)c2ccccc21 | . | ? | . | 18µM | .
Cc1ccc(C)c(N(CC(=O)NCc2ccco2)C(=O)CCC(=O)Nc2nccs2)c1 | - | - | - | - | ?
O=C(CC(NCCc1ccccc1)C(=O)O)Nc1ccc(O)cc1 (stereo unspecified) | ? | . | . | . | 22.4µM
CO[C@@]1(NC(=O)Cc2cccs2)C(=O)N2C(C(=O)O)=C(COC(N)=O)CSC21 (stereo partly specified) | . | . | . | . | -[2.33 µM]
COc1ccc(C(=O)/C=C/c2cc(OC)c(O)c(OC)c2)c(F)c1 | ? | - | - | - | 8.9µM
Cc1ccc2c(c1)C(=O)OC(C(=O)Nc1ccc(C(=O)O)cc1)C2 (stereo unspecified) | - | - | - | - | -
CCOc1cc(CNc2ccc3c(c2)CCC3)ccc1O | - | - | - | 79µM | 8.9µM
Cc1ccc(-n2c(-c3nn(C)cc3Cl)n[nH]c2=S)cc1 | - | - | - | 8.91µM | 3.16µM
COC(=O)c1nn2c(C(F)(F)F)cc(-c3ccc(Br)o3)nc2c1Br | - | - | - | - | 45µM
Cc1ccc(S(=O)(=O)Nc2cc(-c3ccc(Cl)cc3)nn2C)cc1 | - | - | - | - | -
Cc1nnc(SCc2ccc([N+](=O)[O-])cc2)o1 | ? | - | ? | 13µM | -
N#Cc1nc(-c2ccc(Cl)cc2)oc1N1CCCCC1 | 40µM | - | - | ? | ?
O=C(OC1CCOC1=O)C1CCN(S(=O)(=O)c2c(Cl)cccc2Cl)CC1 (stereo unspecified) | ? | - | - | - | ?
Cc1ccc(CNC(=O)c2ccc(-c3nc(CN4CCc5ccccc54)c(C)o3)cc2)cc1 | - | - | - | - | -
COc1ccc(C2=CC3=C(Br)C(=O)C(C)(OC(=O)c4ccco4)C(=O)C3=CO2)cc1 (stereo unspecified) | 45µM | ? | - | 28µM | ?
O=C(Cc1c(O)c2ccccc2[nH]c1=O)NC1CCCCCC1 | - | - | - | - | -
C=CCn1c(SCc2nc3ccccc3c(=O)[nH]2)nc2ccccc2c1=O | - | - | - | - | 7.94µM
SMILES | BAZ2B inh | HP1b chromo inh | GLS inhibitor | JMJD2A Tudor inh | G9a block
Cc1cccc(NC(=O)c2c(C)cc(C)nc2SCC(=O)Nc2c(C)cc(C)cc2C)c1 | - | - | - | - | -
CCOc1ccc(-c2cc(C(=O)N/N=C(\C)c3cccnc3)c3ccccc3n2)cc1 | ? | - | - | - | 35µM
CC(=O)N1CCCc2cc(S(=O)(=O)N3CCN(c4ccc(F)cc4)CC3)ccc21 | - | - | - | - | -
COc1ccc2c(=O)c3c(=O)n(Cc4ccco4)c(-c4ccco4)nc3oc2c1 | ? | - | - | ? | 18µM
COc1ccc(-c2ccc(C(C)=O)cc2)cc1[C@H]1[C@H]2C=CC[C@@H](C)[C@@H]2C(=O)N1Cc1ccccc1 | - | - | - | - | -
NC(=O)c1ccc(NC(=O)CCc2nc3ccccc3s2)cc1 | ? | - | - | - | 35.5µM
O=C1OCCN1c1c(-c2ccccc2)c(-c2cccs2)nc2c(-c3ccccc3)cccc12 | - | - | - | - | 40µM
COC(=O)c1ccc2c(=O)[nH]c(CSc3nc(-c4ccc(F)cc4)cs3)nc2c1 | - | - | - | - | ?
CN(C)C(=O)c1ccc(OCC(F)(F)F)nc1 | - | - | - | - | -
CC(=O)Nc1ccccc1C(F)(F)F | - | - | - | - | -
O=C(O)c1ccc(-c2nc(-c3ccccc3)c(-c3ccccc3)[nH]2)cc1 | ? | 40µM | - | 79µM | -
O=C(O)c1ccc(N2C(=O)CC(N3CCN(c4cccc(C(F)(F)F)c4)CC3)C2=O)cc1 (stereo unspecified) | - | - | - | - | 40µM
O=C(O)c1cccc(Nc2nc(-c3ccc([N+](=O)[O-])cc3)nc3ccccc23)c1 | 56µM | - | - | - | ?
O=C1C=CC(=O)N1N(c1ccccc1)c1ccccc1 | 32µM | ? | - | 18µM | 1.8µM
CCS(=O)(=O)c1ccccc1C(=O)NC1CCCc2ccccc21 (stereo unspecified) | - | - | - | - | 39.8µM
Cc1c(C(=O)NC(=S)Nc2ccc(NC(=O)c3cccs3)cc2)oc2ccccc12 | 50.1µM | - | - | -[11.4 µM] | 1.41µM
CCN1CCN(Cc2c(C(=O)N/N=C(\C)c3ccc(Cl)c(Cl)c3)nnn2-c2nonc2N)CC1 | - | . | . | . | 45µM
COc1ccccc1NC(=O)c1cc2c(=O)oc3ccc(C)cc3c2s1 | - | - | - | - | 0.71µM
O=c1oc2ccccc2cc1-c1cn2ccccc2n1 | - | - | - | - | -
COC(=O)CCc1nc2ccccc2nc1OC | - | - | - | - | -
O=C1C(=O)N(CCCN2CCOCC2)C(c2ccc([N+](=O)[O-])cc2)/C1=C(/O)c1ccc2c(c1)OCO2 (stereo unspecified) | - | - | - | - | 50.1µM
CCOC(=O)N1CCN(Cc2ccccn2)CC1 | ? | - | - | 0.79µM | 7.1µM
NS(=O)(=O)c1ccc(CNC(=S)NC2CC2)cc1 | ? | - | - | - | 28µM
Cc1ccc(NC(=O)c2ccc(Br)o2)cc1S(=O)(=O)N(C)C | - | - | - | - | ?
Cc1nn(CCC#N)c2nc(C(F)(F)F)[nH]c(=O)c12 | - | - | - | - | -
CCOC(=O)C1(Cc2ccccc2C(F)(F)F)CCN(C(C)CSC)CC1 (stereo unspecified) | - | - | - | - | -
CNc1ccc(C=C2C=Cc3ccccc32)cc1 | . | 40µM | - | 28µM | .
Cc1cc(NC(=O)CS(=O)(=O)c2ccc(F)cc2)no1 | - | - | - | - | ?
COC(=O)C1[C@@H](OC)C(OC(=O)COc2ccc(OC)cc2)C[C@@H]2CN3CCc4c([nH]c5cc(OC)ccc45)[C@H]3C[C@H]12 (stereo partly specified) | . | . | - | . | -[12.7 µM]
